Laboratory results taken from ChEMBL document CHEMBL3988442, “University of Dundee, Small-Polar-MMV Screening Library” (2021).
The whole screen tested about 48,000 compounds, of which about 13,000 (27%) showed an effect of 50% or more. This is one part of the list.

The compounds below were run on Wolbachia pipientis (assay: Anti-Wolbachia Cell-Based Screen). Conditions: 5 µM.
Format: functional
Set-up: scale not given: in the data most compounds retested in dose-response had high values

Row | Compound | Percent Effect [%]
1 | Cn1cc(CN2CCCC(CCc3c(F)cccc3F)C2)cn1 (configuration not stated) | 4.691
2 | CC(C)Sc1ccc(C(C)Nc2nc3c(cnn3C)c(=O)[nH]2)cc1 (configuration not stated) | -4.166
3 | COc1ccc(C2=CCN(C(=O)C3CCCN(C(C)=O)C3)CC2)cc1 (configuration not stated) | 109.7
4 | CC(=O)N1[C@H](Cn2cncn2)C[C@@H]2CN(Cc3ccccn3)CC[C@@H]21.O=C(O)C(F)(F)F.O=C(O)C(F)(F)F | 10.04
5 | Cc1nc(CN2CCc3ncnc(-c4ccccc4)c3CC2)cs1.O=C(O)C(F)(F)F | -8.271
6 | Cc1noc(C)c1C(=O)NCC(C)N1CCc2ccccc21 (configuration not stated) | 136.7
7 | CC1=N[C@@]2(CC[C@@H]3CN(Cc4cccc(Cl)c4)C[C@@H]32)C(=O)N1CC1CC1.O=C(O)C(F)(F)F | 106.8
8 | Cc1nc(CN2CCCN(C(=O)COCC3CC3)CC2)cs1 | 18.11
9 | CCn1cc(C(=O)NCC2(C(N)=O)CCOCC2)c2ccccc21 | -0.08495
10 | CCOc1ccccc1Nc1nc2c(C)nn(C)c2c(=O)n1C | -3.425
11 | CCCN1CCN(C(=O)C(C)n2cc(Br)cn2)CC1 (configuration not stated) | 6.17
12 | COc1cccc(N2CCN(C(=O)C(O)CC(C)C)CC2=O)c1 (configuration not stated) | 12.91
13 | Nc1nccnc1CC1CCCN(Cc2cccc3[nH]ccc23)C1 (configuration not stated) | 126.9
14 | CN(C)Cc1ccnc(C2CCCN2Cc2ccc3ncccc3c2)n1 (configuration not stated) | 102.5
15 | Cl.Cl.c1cnc(NCc2cncc3c2CCN(Cc2ccoc2)C3)nc1 | 0.8556
16 | Cc1nc(N)cc(C2CCN2CCC(N)=O)n1 (configuration not stated) | 67.17
17 | Cc1csc(N2CCN(CC(=O)Nc3cccnc3)CC2C)n1 (configuration not stated) | 114.5
18 | O=c1[nH]c2c(c(=O)n1C1CCCCC1)CCC2Nc1ccccc1Cl (configuration not stated) | 4.437
19 | c1ccc(CN2CCCC2Cn2cncn2)nc1 (configuration not stated) | -0.04189
20 | CC(=O)N1CCc2ccc(NC(=O)c3cn(C)nn3)cc2C1 | 105.1
21 | O=C(NC1CCN(CC2CC2)C1)c1ccc(N2CCC(O)CC2)cc1 (configuration not stated) | -2.601
22 | CCc1cnc(C)nc1NCCc1nc(N)cc(O)n1 | 1.724
23 | Cc1nccc(N2CCCC(C)(c3[nH]ncc3C(N)=O)C2)n1 (configuration not stated) | 108.3
24 | Cc1nn(C)c(C)c1C1CCCN1C(=O)c1ccnc(N(C)C)c1 (configuration not stated) | 114
25 | O=C(O)C(F)(F)F.O=C([C@H]1CCCO1)N1CC[C@H](O)[C@@H]1Cc1ccncc1 | -12.15
26 | Cc1noc(C)c1CC(=O)NCCN1CCN(S(C)(=O)=O)CC1 | -3.578

Row | Compound | Percent Effect [%]
27 | COC(=O)c1ccc(C(=O)NS(=O)(=O)c2cncc(Br)c2)cc1 | -17.99
28 | CCc1cnc(NCC(CC)N2CCOCC2)nc1 (configuration not stated) | 14.29
29 | O=C(CSc1ccc2c(c1)OCCO2)NS(=O)(=O)c1cccs1 | 5.144
30 | Cc1cc(C(C)NC(=O)c2cnc3onc(C)c3c2)c(C)o1 (configuration not stated) | 7.597
31 | CCC(C)NC(=O)CS(=O)(=O)Cc1nc(-c2cccs2)no1 (configuration not stated) | 8.727
32 | COCc1noc(C2(c3ccc(Br)cc3)CCOCC2)n1 | -15.05
33 | COCC(=O)N1CCC2(CC1)CN(CC1CC1)c1ccc(F)cc12 | 102.5
34 | CC(=O)NCC(=O)N1Cc2ccnn2CC(COCCN(C)C)C1 (configuration not stated) | -1.622
35 | COCC1c2c(cnn2C)CCN1Cc1ccc(F)cc1.O=C(O)C(F)(F)F.O=C(O)C(F)(F)F (configuration not stated) | 5.645
36 | Cc1nc(C)n(CC2CCCN(CCCOc3ccccc3)C2)n1 (configuration not stated) | -19.22
37 | COCC(=O)N1CC[C@@H]2CN(Cc3cccc(Cl)c3)S(=O)(=O)[C@@H]2CC1 | -12.94
38 | CCc1nc(-c2noc3ccc(C(=O)NCCN(C)C)cc23)co1 | -6.651
39 | COc1cc2nc(C)sc2cc1NC(=O)C(C)NC(N)=O (configuration not stated) | -2.888
40 | c1cncc(OCc2noc3c2CN(Cc2ccoc2)CC3)c1 | 7.434
41 | NC(=O)C1CCN(C(=O)NCCOc2ccc3c(c2)OCO3)C1 (configuration not stated) | 88.72
42 | Cc1nccn1CCCN1CCC(c2nccn2CC2CCC2)CC1 | 81.99
43 | O=C(C1CN(Cc2ccsc2)Cc2ccnn2C1)N1CCCC1.O=C(O)C(F)(F)F.O=C(O)C(F)(F)F (configuration not stated) | 5.087
44 | Cc1nc(Cn2nc(C3CCNCC3)n(Cc3ccccc3)c2=O)no1 | -19.55
45 | CNC(=O)[C@H]1C[C@@H]2CN(Cc3cccc(C)c3)C[C@H]1O2.O=C(O)C(F)(F)F | 116.6
46 | Cc1nn(C)c2ncc(S(=O)(=O)N3CCCC(C)CC3)cc12 (configuration not stated) | -7.374
47 | CS(=O)(=O)N1CC[C@H]2OCC[C@@]2(C(=O)NCc2ccccn2)C1.O=C(O)C(F)(F)F | 125.2
48 | COc1cc(CN2C[C@@H]3CNC(=O)[C@H](C)[C@@H]3C2)cc(OC)c1 | 103.5
49 | CC(NC(=O)c1ccoc1)C(=O)N(C)Cc1ccc(O)cc1 (configuration not stated) | -3.093
50 | COCCN1CCOCC12CCN(c1cnccn1)CC2.O=C(O)C(F)(F)F | 110.8
51 | CC(CN1CCOCC1)OC(=O)c1cccc2cn[nH]c12 (configuration not stated) | -3.971
52 | CCc1n[nH]c(C2CN(C(=O)c3ccc4c(c3)CCCC4)CCO2)n1 (configuration not stated) | 128.9
